Test results taken from article PMC7862700, “An all-to-all approach to the identification of sequence-specific readers for epigenetic DNA modifications on cytosine”.

What was measured:
Experiment in all cases: DAPPL (digital affinity profiling via proximity ligation, sequencing); 10 mM Tris-HCl pH 7.5, 50 mM NaCl, 1 mM DTT, 4% glycerol, room temperature, 30 min; GST-TFs on glutathione beads, 16-mer random dsDNA library, 0.1% formaldehyde crosslink after washing; high values mean tight binding
[1] = target: T1, FLI1 (Homo sapiens, UniProt Q01543 1-452); settings: protein: recombinant; tags: N-terminal GST; dsDNA, one strand shown
T1 sequence: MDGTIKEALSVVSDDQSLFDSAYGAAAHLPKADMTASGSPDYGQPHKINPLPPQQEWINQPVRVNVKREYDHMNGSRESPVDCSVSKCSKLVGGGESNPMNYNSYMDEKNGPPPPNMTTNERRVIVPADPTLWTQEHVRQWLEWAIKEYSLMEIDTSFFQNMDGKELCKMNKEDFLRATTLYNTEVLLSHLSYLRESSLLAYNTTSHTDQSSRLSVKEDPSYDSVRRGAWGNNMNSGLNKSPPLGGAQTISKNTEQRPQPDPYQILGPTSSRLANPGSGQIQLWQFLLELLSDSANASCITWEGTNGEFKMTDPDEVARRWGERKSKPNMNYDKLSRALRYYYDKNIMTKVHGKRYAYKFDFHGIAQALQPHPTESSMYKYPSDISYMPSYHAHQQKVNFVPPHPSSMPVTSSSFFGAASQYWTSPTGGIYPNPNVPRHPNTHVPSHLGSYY
In short: (§1)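 A tag-only sample was pooled with DNA-barcoded human transcription factors that had been expressed in yeast as GST fusions and captured on glutathione beads. The pools were incubated for 30 min at room temperature with 200 nmole of a random double-stranded 16-mer DNA library in Tris/NaCl/DTT/glycerol buffer, then washed, crosslinked with 0.1% formaldehyde, proximity-ligated (BsaI/T4 ligase, 1 h, 37 °C), PCR-amplified and sequenced on an Illumina NextSeq500. Binding signal is each hexamer's read frequency for a factor divided by its frequency for the tag-only sample.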

[2] = target: T2, ELK1 (Homo sapiens, UniProt P19419 1-428); settings: protein: recombinant; tags: N-terminal GST; dsDNA, one strand shown
T2 sequence: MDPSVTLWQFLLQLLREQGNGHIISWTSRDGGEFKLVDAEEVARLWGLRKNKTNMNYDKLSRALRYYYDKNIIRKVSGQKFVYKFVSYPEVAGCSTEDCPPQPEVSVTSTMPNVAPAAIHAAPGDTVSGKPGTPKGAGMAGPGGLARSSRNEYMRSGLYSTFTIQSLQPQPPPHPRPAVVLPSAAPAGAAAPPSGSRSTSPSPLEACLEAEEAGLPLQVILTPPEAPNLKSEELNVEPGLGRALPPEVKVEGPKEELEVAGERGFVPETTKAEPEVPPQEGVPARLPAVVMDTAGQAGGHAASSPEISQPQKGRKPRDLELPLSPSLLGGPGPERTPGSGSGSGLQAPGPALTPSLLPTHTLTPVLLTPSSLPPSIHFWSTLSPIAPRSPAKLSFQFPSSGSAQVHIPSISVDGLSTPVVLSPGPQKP
In short: as §1

[3] = target: T3, GABPA (Homo sapiens, UniProt Q06546 1-454); settings: protein: recombinant; tags: N-terminal GST; dsDNA, one strand shown
T3 sequence: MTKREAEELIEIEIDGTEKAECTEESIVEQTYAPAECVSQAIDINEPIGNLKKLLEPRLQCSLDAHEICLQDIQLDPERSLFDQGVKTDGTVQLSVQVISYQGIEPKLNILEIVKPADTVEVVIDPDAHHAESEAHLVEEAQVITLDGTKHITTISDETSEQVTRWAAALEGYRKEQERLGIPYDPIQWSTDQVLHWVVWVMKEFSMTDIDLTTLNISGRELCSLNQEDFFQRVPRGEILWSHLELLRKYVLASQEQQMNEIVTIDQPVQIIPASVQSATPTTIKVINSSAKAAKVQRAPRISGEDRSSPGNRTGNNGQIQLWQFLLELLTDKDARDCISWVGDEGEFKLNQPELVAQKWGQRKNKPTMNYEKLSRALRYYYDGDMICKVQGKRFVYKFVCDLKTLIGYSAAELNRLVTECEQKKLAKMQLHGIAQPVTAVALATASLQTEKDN
In short: as §1

[4] = target: T4, ERG (Homo sapiens, UniProt P11308 1-479); settings: protein: recombinant; tags: N-terminal GST; dsDNA, one strand shown
T4 sequence: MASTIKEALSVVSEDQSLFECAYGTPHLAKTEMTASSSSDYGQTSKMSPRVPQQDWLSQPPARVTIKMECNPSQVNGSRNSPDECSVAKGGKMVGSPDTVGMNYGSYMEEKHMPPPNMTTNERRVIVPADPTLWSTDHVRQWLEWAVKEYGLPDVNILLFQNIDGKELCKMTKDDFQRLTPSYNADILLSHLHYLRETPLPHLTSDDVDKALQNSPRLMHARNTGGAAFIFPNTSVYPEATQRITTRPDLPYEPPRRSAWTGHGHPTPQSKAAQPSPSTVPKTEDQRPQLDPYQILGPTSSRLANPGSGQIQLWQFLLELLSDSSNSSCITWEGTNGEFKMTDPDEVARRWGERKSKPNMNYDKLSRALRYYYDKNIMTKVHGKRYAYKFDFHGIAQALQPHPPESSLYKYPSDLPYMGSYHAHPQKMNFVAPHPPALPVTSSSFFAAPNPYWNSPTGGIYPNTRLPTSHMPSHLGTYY
In short: as §1

[5] = target: ELF1 (Homo sapiens, UniProt P32519 1-619); settings: protein: recombinant; tags: N-terminal GST; dsDNA, one strand shown
ELF1, sequence (P32519 whole entry): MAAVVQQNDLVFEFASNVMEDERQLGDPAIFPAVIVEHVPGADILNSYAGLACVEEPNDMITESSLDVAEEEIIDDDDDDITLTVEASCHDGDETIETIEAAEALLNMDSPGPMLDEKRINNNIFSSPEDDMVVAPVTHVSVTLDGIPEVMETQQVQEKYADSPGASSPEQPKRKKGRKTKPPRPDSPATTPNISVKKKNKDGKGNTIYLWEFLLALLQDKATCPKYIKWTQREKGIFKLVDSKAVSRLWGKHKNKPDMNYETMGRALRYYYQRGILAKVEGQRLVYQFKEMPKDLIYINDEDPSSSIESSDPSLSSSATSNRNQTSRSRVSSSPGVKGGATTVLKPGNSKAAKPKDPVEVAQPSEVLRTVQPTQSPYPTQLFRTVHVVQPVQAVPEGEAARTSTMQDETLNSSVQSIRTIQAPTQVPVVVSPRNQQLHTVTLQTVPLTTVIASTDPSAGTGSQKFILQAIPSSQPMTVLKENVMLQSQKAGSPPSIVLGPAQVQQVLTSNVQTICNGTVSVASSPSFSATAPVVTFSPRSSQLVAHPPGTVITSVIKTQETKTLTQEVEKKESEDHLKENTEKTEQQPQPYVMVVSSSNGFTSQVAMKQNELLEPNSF
In short: as §1

[6] = target: T5, EHF (Homo sapiens, UniProt Q9NZC4 1-300); settings: protein: recombinant; tags: N-terminal GST; dsDNA, one strand shown
T5 sequence: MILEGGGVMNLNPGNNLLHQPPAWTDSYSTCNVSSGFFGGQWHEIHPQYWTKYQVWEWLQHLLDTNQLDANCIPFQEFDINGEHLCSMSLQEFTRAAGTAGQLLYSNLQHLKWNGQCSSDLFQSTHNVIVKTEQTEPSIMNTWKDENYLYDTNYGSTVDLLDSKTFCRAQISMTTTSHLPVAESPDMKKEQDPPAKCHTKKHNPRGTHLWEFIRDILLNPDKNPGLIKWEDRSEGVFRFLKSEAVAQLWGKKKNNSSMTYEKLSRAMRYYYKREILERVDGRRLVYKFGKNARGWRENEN
In short: as §1

[7] = target: SPI1 (Homo sapiens, UniProt P17947 1-270); settings: protein: recombinant; tags: N-terminal GST; dsDNA, one strand shown
In short: as §1

[8] = target: SPIB (Homo sapiens, UniProt Q01892 1-262); settings: protein: recombinant; tags: N-terminal GST; dsDNA, one strand shown
SPIB, sequence (Q01892 whole entry): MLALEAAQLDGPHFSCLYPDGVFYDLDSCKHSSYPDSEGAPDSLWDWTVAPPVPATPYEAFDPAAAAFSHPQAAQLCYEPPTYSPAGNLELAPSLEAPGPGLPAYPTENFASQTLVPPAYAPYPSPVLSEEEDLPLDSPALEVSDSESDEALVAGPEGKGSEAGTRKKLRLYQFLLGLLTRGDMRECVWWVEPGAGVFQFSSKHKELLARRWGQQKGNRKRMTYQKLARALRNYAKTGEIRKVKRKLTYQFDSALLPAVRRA
In short: as §1

[9] = target: T6, ELK3 (Homo sapiens, UniProt P41970 1-407); settings: protein: recombinant; tags: N-terminal GST; dsDNA, one strand shown
T6 sequence: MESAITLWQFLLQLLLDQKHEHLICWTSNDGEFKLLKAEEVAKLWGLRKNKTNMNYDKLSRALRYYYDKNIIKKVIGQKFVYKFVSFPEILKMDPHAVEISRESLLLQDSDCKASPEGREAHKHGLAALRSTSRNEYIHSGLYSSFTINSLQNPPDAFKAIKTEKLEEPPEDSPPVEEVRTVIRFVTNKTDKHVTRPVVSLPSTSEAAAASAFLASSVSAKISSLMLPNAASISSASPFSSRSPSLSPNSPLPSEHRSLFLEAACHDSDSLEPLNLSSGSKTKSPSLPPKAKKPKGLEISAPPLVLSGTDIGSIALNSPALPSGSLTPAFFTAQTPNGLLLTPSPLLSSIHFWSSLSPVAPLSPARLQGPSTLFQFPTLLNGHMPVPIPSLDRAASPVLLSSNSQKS
In short: as §1

[10] = target: T7, FEV (Homo sapiens, UniProt Q99581 1-238); settings: protein: recombinant; tags: N-terminal GST; dsDNA, one strand shown
T7 sequence: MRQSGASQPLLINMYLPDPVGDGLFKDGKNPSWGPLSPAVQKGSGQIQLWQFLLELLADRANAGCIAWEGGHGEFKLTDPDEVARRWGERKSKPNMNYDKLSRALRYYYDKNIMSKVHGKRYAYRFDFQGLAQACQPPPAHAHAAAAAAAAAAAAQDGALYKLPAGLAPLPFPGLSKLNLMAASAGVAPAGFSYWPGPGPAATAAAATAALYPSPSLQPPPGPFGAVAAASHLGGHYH
In short: as §1

[11] = target: ETV5 (Homo sapiens, UniProt P41161 1-510); settings: protein: recombinant; tags: N-terminal GST; dsDNA, one strand shown
ETV5, sequence (P41161 whole entry): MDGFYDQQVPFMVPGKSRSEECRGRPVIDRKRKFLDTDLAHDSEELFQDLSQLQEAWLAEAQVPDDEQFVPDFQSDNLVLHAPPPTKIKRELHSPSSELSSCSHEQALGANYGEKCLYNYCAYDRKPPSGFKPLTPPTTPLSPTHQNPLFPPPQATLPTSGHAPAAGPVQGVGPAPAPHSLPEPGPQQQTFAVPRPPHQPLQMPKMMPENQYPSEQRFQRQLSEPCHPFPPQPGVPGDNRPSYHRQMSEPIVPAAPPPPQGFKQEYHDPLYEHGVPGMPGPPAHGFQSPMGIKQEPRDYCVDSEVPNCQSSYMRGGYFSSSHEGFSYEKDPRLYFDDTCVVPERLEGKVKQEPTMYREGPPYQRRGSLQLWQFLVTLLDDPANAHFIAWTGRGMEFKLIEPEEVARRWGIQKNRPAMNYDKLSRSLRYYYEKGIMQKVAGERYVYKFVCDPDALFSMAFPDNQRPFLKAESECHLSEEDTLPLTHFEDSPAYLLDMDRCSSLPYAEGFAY
In short: as §1

[12] = target: HSF1 (Homo sapiens, UniProt Q00613 1-529); settings: protein: recombinant; tags: N-terminal GST; chain copies: 3; dsDNA, one strand shown
HSF1, sequence (Q00613 whole entry): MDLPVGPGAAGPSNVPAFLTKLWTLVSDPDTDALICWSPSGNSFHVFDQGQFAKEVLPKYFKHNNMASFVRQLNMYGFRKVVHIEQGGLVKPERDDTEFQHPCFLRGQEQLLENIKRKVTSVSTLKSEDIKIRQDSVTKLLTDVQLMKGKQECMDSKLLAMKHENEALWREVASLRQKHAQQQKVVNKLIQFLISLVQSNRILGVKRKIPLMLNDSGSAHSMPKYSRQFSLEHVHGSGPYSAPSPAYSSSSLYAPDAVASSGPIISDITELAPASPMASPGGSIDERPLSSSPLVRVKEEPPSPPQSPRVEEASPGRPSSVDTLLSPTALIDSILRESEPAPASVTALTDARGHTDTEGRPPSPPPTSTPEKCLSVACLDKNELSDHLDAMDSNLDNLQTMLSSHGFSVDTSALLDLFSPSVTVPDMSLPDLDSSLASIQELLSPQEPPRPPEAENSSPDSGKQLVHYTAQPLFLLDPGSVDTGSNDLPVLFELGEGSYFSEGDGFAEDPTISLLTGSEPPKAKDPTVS
In short: as §1

[13] = target: T8, SPIC (Homo sapiens, UniProt Q8N5J4 1-248); settings: protein: recombinant; tags: N-terminal GST; dsDNA, one strand shown
T8 sequence: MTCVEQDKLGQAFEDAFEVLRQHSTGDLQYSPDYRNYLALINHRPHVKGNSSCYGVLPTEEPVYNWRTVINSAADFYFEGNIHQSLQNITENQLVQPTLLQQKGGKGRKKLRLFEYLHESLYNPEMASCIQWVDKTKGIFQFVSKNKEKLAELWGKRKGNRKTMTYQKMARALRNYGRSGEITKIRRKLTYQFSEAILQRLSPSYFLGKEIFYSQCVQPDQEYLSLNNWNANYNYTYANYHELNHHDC
In short: as §1

[14] = target: T9, ELK4 (Homo sapiens, UniProt P28324-2 1-405); settings: protein: recombinant; tags: N-terminal GST; dsDNA, one strand shown
T9 sequence: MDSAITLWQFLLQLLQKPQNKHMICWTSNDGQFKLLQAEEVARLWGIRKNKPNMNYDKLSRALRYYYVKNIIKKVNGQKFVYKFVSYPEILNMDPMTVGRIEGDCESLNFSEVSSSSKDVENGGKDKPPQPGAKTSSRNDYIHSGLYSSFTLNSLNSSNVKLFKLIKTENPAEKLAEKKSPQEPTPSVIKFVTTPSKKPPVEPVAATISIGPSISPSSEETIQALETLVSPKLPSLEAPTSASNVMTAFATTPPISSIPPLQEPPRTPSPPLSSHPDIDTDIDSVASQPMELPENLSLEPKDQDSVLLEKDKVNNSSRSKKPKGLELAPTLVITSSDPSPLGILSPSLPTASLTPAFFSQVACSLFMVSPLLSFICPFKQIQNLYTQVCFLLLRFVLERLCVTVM
In short: as §1

[15] = target: T10, ETV2 (Homo sapiens, UniProt O00321 1-342); settings: protein: recombinant; tags: N-terminal GST; dsDNA, one strand shown
T10 sequence: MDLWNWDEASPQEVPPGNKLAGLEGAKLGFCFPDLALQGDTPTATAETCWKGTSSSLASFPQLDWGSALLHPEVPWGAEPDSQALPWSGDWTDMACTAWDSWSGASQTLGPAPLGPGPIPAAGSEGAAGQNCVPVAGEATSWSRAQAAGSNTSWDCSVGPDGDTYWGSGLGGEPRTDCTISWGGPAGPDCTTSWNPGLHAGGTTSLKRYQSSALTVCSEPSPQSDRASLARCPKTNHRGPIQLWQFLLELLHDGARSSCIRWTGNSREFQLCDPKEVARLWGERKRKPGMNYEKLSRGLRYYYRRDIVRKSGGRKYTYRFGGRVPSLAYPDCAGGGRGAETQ
In short: as §1

[16] = target: CRX (Homo sapiens, UniProt O43186 1-299); settings: protein: recombinant; tags: N-terminal GST; dsDNA, one strand shown
CRX, sequence (O43186 whole entry): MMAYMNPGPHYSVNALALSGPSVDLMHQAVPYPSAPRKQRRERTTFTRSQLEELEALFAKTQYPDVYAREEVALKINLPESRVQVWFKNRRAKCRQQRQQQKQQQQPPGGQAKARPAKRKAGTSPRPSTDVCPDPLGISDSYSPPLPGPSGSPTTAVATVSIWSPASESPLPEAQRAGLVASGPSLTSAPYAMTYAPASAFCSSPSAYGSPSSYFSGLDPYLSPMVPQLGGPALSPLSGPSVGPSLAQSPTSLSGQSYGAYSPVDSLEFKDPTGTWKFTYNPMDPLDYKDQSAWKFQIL
In short: as §1

[17] = target: ETV1 (Homo sapiens, UniProt P50549 1-477); settings: protein: recombinant; tags: N-terminal GST; dsDNA, one strand shown
ETV1, sequence (P50549 whole entry): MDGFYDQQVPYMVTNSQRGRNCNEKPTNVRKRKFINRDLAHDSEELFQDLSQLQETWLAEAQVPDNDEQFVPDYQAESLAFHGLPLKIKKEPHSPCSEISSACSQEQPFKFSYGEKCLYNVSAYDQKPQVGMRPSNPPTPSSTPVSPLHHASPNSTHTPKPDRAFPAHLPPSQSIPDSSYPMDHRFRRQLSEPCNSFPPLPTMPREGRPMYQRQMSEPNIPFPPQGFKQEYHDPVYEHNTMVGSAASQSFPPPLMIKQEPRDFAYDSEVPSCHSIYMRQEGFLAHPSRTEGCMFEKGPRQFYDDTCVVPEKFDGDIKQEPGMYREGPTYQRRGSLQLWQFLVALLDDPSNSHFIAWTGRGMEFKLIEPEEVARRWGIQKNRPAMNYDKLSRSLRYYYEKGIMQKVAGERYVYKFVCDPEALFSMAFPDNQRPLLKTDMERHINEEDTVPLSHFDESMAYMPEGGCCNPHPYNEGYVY
In short: as §1

TAACGG
binding signal [1]: 1.1 fold enrichment (6-mer frequency, TF over GST control) | binding signal [2]: 1.18 fold enrichment (6-mer frequency, TF over GST control) | binding signal [3]: 1.03 fold enrichment (6-mer frequency, TF over GST control) | binding signal [4]: 1.08 fold enrichment (6-mer frequency, TF over GST control) | binding signal [5]: 1.03 fold enrichment (6-mer frequency, TF over GST control) | binding signal [6]: 1.14 fold enrichment (6-mer frequency, TF over GST control) | binding signal [7]: 1.21 fold enrichment (6-mer frequency, TF over GST control) | binding signal [8]: 1.13 fold enrichment (6-mer frequency, TF over GST control) | binding signal [9]: 1.03 fold enrichment (6-mer frequency, TF over GST control) | binding signal [10]: 1.1 fold enrichment (6-mer frequency, TF over GST control) | binding signal [11]: 1.09 fold enrichment (6-mer frequency, TF over GST control) | binding signal [12]: 1.03 fold enrichment (6-mer frequency, TF over GST control) | binding signal [13]: 1.07 fold enrichment (6-mer frequency, TF over GST control) | binding signal [14]: 1.02 fold enrichment (6-mer frequency, TF over GST control) | binding signal [15]: 1.11 fold enrichment (6-mer frequency, TF over GST control) | binding signal [16]: 1.21 fold enrichment (6-mer frequency, TF over GST control) | binding signal [17]: 1.04 fold enrichment (6-mer frequency, TF over GST control)
